The panel holds about 83,000 compounds, 20% with a hit somewhere; the sample as a whole holds those more often.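 Interpretation: 100, growth as untreated; towards 0, rising growth inhibition; 0, no net growth; 0 to -100, cell death. Compounds scoring below 10 were considered active.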 Unmarked numbers belong to inactive results. Calls of active or inactive are those of the source.
How the values were obtained:
Assay in all cases: NCI-60 one-dose screen, 48 h (100 = growth as untreated, 0 = no growth, -100 = all killed)
Details in all cases: 10 µM unless noted
HCT-15 colon = system: HCT-15 colon
HT29 colon = system: HT29 colon
SNB-75 CNS = system: SNB-75 CNS
SNB-19 CNS = system: SNB-19 CNS
U251 CNS = system: U251 CNS
PC-3 prostate = system: PC-3 prostate
SK-MEL-5 melanoma = system: SK-MEL-5 melanoma
UACC-62 melanoma = system: UACC-62 melanoma
LOX IMVI melanoma = system: LOX IMVI melanoma
SK-MEL-28 melanoma = system: SK-MEL-28 melanoma
SK-MEL-2 melanoma = system: SK-MEL-2 melanoma
EKVX NSCLC = system: EKVX NSCLC
UO-31 renal = system: UO-31 renal
TK-10 renal = system: TK-10 renal
ACHN renal = system: ACHN renal
CAKI-1 renal = system: CAKI-1 renal
CCRF-CEM leukemia = system: CCRF-CEM leukemia
MOLT-4 leukemia = system: MOLT-4 leukemia
SN12C renal = system: SN12C renal
A498 renal = system: A498 renal

SMILES | growth (HCT-15 colon) | growth (HT29 colon) | growth (SNB-75 CNS) | growth (SNB-19 CNS) | growth (U251 CNS) | growth (PC-3 prostate) | growth (SK-MEL-5 melanoma) | growth (UACC-62 melanoma) | growth (LOX IMVI melanoma) | growth (SK-MEL-28 melanoma) | growth (SK-MEL-2 melanoma) | growth (EKVX NSCLC) | growth (UO-31 renal) | growth (TK-10 renal) | growth (ACHN renal) | growth (CAKI-1 renal) | growth (CCRF-CEM leukemia) | growth (MOLT-4 leukemia) | growth (SN12C renal) | growth (A498 renal)
Nc1nc(Nc2ccc(Cl)cc2)nn1S(=O)(=O)c1ccc(-c2ccc(F)cc2)cc1 | 77.4% | 80% | 79% | 88.8% | 88.8% | 67.4% | 98.7% | 72.5% | 83.6% | 94.5% | 107% | 81.5% | 57.2% | 97.3% | 81.8% | 59.8% | 95.1% | 74.5% | – | –
COc1ccc(C(=O)/C=C/c2cc3c(c(OC)c2)OCC(=O)N3)cc1 | 33.4% | 19.2% | 20.7% | 76.1% | 67.6% | 49.6% | 84.2% | 85.3% | 40.1% | 73.1% | 110% | – | 62.2% | – | 46.3% | 20.8% | 7.77% (active) | 6.17% (active) | 48.7% | –
N[C@H]1CCC[C@@H]1NCCCCN1C(=O)c2cccc3cccc(c23)C1=O | 83.6% | 26.2% | 75.7% | 77% | 63% | 55% | 91.6% | 95.7% | 26.1% | 90.3% | – | 84.6% | 60.3% | 65.8% | 44.9% | 84.4% | 84.5% | 20.2% | 63.9% | 40.5%
Nc1ccn(C2OC(F)(CO)C(O)C2F)c(=O)n1 (configuration not stated) | 63.1% | 48.3% | 68.3% | 36.8% | 29.8% | 50.1% | 47.4% | 49.3% | 73.1% | 74.3% | – | 81.4% | 10.7% | 75.8% | 2.4% (active) | 35.6% | 25% | 18.8% | 36.4% | 50.2%
COc1cc2oc(-c3cccc(C(=O)Nc4ccc(C#N)cc4)c3)cc(=O)c2c(O)c1OC | 75% | 53.9% | 83.9% | 44% | 61.3% | 7.86% (active) | 70.3% | 41.5% | 55.7% | 32.8% | 74.4% | – | 55.3% | 50.5% | 38.7% | 85.2% | 88.5% | 88.3% | 64.9% | –
CCN(CC)S(=O)(=O)c1ccc(O)c(NC(=O)c2[nH]c(C)c(C(C)=O)c2CCc2ccc(Cl)cc2)c1 | 42.9% | 101% | 52.1% | 47.1% | 31.1% | 32.8% | -25% (active) | 20.2% | 39.5% | 70.9% | – | 78% | 23.5% | 53.9% | 36.2% | 56.8% | 62% | 28.3% | 43% | 26%
COc1cc(NC(=O)c2cccc(-c3cc(=O)c4c(OC)c(OC)c(OC)cc4o3)c2)cc(OC)c1OC | 40.7% | 31.1% | 74.7% | 56.3% | 44.9% | 52.4% | 8.34% (active) | 50.5% | 24.4% | 63.5% | 41.7% | – | 20.9% | 69.4% | 56.7% | 40.6% | 31.3% | 10.4% | 45.9% | –
COc1ccc(/C=C2\C=C(c3ccccc3)N(CCc3ccccc3)C2=O)cc1OC | 60.9% | 38.6% | -7.78% (active) | 43.3% | 15.9% | 54.4% | 38.5% | 54.5% | 2.28% (active) | 76.7% | – | 56.1% | -47.5% (active) | -3.91% (active) | -32.5% (active) | 62% | 57.6% | 34% | 53% | -75.4% (active)
CCNCCNc1cc(-c2ccc(C#N)cc2)c(C#N)c2nc3ccccc3n12 | 33.6% | 4.72% (active) | -20.4% (active) | 51% | -23.4% (active) | 44.7% | 65.7% | -34.8% (active) | -53.9% (active) | -47.7% (active) | – | 76% | -21.3% (active) | 82.3% | 3.09% (active) | 57.4% | 27.5% | 51.2% | 59.3% | 60.7%
C[C@@H]1C(=O)N(C[C@H](Cc2ccccc2)N(Cc2ccccc2)Cc2ccccc2)[C@]1(Cc1ccccc1)C(=O)OC(C)(C)C | 70.9% | 46.4% | 71.3% | 66.9% | 49.2% | 27.9% | 45.5% | 60.6% | 62.8% | 92% | – | 53.2% | 41.2% | 50.5% | 63.9% | 55.2% | 70% | 63.8% | 56.8% | 8.49% (active)
Cc1[nH]c(-c2nc3ccccc3[nH]2)c(C)c1C(=O)N1CCOCC1 | 95.5% | 98.3% | 87.8% | 88.7% | 100% | 98.8% | 98.8% | 90% | 97.4% | 105% | 99.6% | – | 82.2% | – | 98.3% | 101% | 112% | 105% | 86.8% | –
COc1ccc(-c2cc(-c3cc(OC)ccc3O)[nH]c(=O)c2C#N)cc1 | 60.2% | 28.4% | 58.9% | 65.4% | 22.5% | 52% | 31.4% | 41.4% | 40.5% | 67.5% | – | 96% | 44.1% | 76.1% | 81% | 77.6% | 46.3% | 32% | 66.3% | 37.5%
O=C(NCCOCCOCCNc1cccc2c1C(=O)N(C1CCCNC1=O)C2=O)c1cc2c(o1)C(=O)c1ccccc1C2=O (configuration not stated) | -65.3% (active) | 2.43% (active) | -98.3% (active) | 3.8% (active) | -36.4% (active) | 4.67% (active) | -98.7% (active) | -81.7% (active) | -59% (active) | -28.6% (active) | -13.6% (active) | – | -19.8% (active) | 8.39% (active) | 14% | -10.1% (active) | 14.9% | 8.89% (active) | -74.3% (active) | –
Nc1ccc(CCCCc2ccccc2)c(Cl)c1 | 89% | 96.3% | 75.2% | 94.6% | 77.7% | 90.1% | 96.4% | 93.4% | 99.2% | 98.8% | 91.2% | – | 63.9% | – | 94.2% | 83.8% | 60.1% | 69.2% | 87.4% | 73.2%
CCOC(=O)c1cnn2c(-c3ccc(Cl)cc3)nc(NCc3ccccc3)nc12 | 47.7% | 51% | 70.3% | 63.5% | 32.2% | 63% | 86% | 63.4% | 39.7% | 86.7% | 91% | – | 59.9% | 71.3% | 13.7% | – | 66.9% | 64.9% | 31.2% | 31.5%
COc1ccc(-n2nnc(C(=O)NCCc3c[nH]c4ccc(F)cc34)c2C)cc1 | 104% | 86.4% | 93.7% | 105% | 92.4% | 87.4% | 102% | 98.4% | 98.6% | 109% | – | 102% | 83.5% | 96.2% | 102% | 91.7% | 87.9% | 87.9% | 103% | 100%
C[C@@H]1C(=O)N(C[C@H](Cc2ccccc2)NC(=O)OCc2ccccc2)[C@]1(Cc1ccccc1)C(=O)OC(C)(C)C | 62.9% | 56.3% | 68.7% | 71.7% | 63.2% | 27.5% | 58.8% | 51.9% | 73.3% | 85.3% | 76.8% | – | 46.5% | 67.2% | 75.2% | 51.4% | 72.2% | 34% | – | 54%

— PubChem BioAssay (NCI)
